Assay outcomes (PubChem)
CYP2C19 act – activators of human cytochrome P450 2C19. P33261. recombinant CYP2C19, luciferin-H EGE luminescence; stronger effect = higher value; 0 = fully inhibited enzyme, 1 = untreated enzyme. activation factor at 5 µM. 96,000 tested, under 10 active. AID 1025;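 active = activation factor of at least 2 at 5 µM in the primary screen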;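 also: 0 = wells with 2.5 mM tranylcypromine and 1 = vehicle-only wells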
PostGolgi yeast – growth inhibition of a yeast mutant, post-Golgi transport screen; post-Golgi transport phenotypic cell assay; inhibition, % at 10 µM; 98,000 compounds, 0.9% hits;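 also: yeast cells grown in 1536-well plates; yeast grown about 18 h at 30C before absorbance read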
CYP2C9 inh – inhibitors of human CYP2C9; P11712; CYP2C9 Supersomes, luciferin-H conversion, luminescence; inhibition, % at 5 µM; 96,000 compounds, 20% hits;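 active = blocking of liver enzyme CYP2C9 beyond about 50% at 5 µM, limit read from the data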
Target sequence (P11712 whole entry, looked up): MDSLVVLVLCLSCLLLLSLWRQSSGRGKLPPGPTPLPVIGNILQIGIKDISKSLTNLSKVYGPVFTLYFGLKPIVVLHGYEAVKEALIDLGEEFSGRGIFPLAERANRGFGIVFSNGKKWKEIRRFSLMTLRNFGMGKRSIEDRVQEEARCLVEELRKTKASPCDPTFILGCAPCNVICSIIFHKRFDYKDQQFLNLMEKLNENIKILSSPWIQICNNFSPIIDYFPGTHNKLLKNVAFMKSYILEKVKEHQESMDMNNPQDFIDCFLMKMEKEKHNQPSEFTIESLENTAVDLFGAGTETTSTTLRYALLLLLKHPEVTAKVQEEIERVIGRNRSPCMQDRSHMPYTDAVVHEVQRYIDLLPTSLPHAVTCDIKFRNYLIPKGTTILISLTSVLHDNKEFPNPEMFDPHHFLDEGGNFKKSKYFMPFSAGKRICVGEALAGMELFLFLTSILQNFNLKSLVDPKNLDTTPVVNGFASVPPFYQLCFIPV
CYP2C9 activ – increases human cytochrome P450 2C9 activity. recombinant CYP2C9, luciferin-H conversion, luminescence; stronger effect = higher value; factor 1 = untreated enzyme, 0 = blocked. activation factor at 5 µM. 96,000 compounds, 1.4% hits. AID 1024;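 active = activation factor of 2 or more for CYP2C9 at a 5 µM dose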;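 also: 0 = sulfaphenazole-blocked wells and 1 = vehicle-only wells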
CYP2C19 inhib – human CYP2C19 inhibition | P33261 | CYP2C19 Supersomes, luciferin-H EGE luminescence, 30 min | inhibition, % at 5 µM | 96,000 compounds, 21% hits | AID 778;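 active = CYP2C19 inhibition above a set limit at 5 µM in the primary screen, cut at about 50% in these data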;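 also: plate controls were negative control wells for no effect and 2.5 mM tranylcypromine positive control for full effect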
PostGolgi ctrl – yeast control strain growth, post-Golgi counter-screen; inhibition, % at 10 µM; AID 738; efflux-deficient yeast background strain, growth absorbance A615, 16 h; 98,000 compounds, 5% hits
* = called active by the depositor; / = no result shown. Shown are actives, neighbours in structure and some others; about 32% of the full set was active somewhere. Rule as the data show it, unless noted: active = inhibition above about 30%; inactive = the rest.

SMILES	CYP2C19 act	PostGolgi yeast	CYP2C9 inh	CYP2C9 activ	CYP2C19 inhib	PostGolgi ctrl
O=C(CN1CCOCC1)N(c1ccccc1)c1ccc2ccccc2c1	0.2	27.8	44.8	0.6	76.5*	11.6
C=C(C)COc1ccc(-c2nc(N)nc(C)c2Oc2ccccc2OC)c(O)c1	0.8	1.7	24.5	0.8	16.6	25.3
O=C(Nc1ccc(N2CCCCC2)cc1)c1ccc(F)cc1	1	5.5	-16.1	1.2	-2.1	17.3
Fc1cccc(Cl)c1CSc1nnc(CN2CCOCC2)n1-c1ccccc1	0.7	0.5	11.0	0.9	25.4	2.4
Cc1ccc(C(c2nnnn2CCc2ccccc2)N2CCSCC2)cc1 (stereo unspecified)	0.7	/	7.7	0.9	25.3	23.6
Cc1ccc(C)c(CN2C(=O)C3(OCCCO3)c3ccccc32)c1	0.5	-4.0	71.8*	0.3	52.4*	22.3
O=c1[nH]c(CSc2nc3ccccc3o2)nc2c1cnn2-c1ccccc1	0.2	-10.1	67.8*	0.3	78.4*	12.3
CCOC(=O)C(C)Sc1ncc(OC)c(=O)[nH]1 (stereo unspecified)	1	0.0	-3.3	1	2.8	6.2
CCOC(=O)c1c(C)n(CCNC(C)=O)c2ccc(O)cc12	0.4	3.9	44.2	0.6	60.4*	-4.7
CC(C)C(c1nnnn1C1CCCC1)N(C)C1CCCCC1 (stereo unspecified)	0.8	10.6	51.2*	0.5	22.0	2.3
COc1ccc(S(=O)(=O)Nc2cc(C)c(O)cc2C(C)C)cc1	0	-0.2	-135.1	2.4*	99.3*	18.4
CC(C)c1ccc(-c2noc(C3CCCN(C(=O)c4ccc(F)cc4F)C3)n2)cc1 (stereo unspecified)	0.2	-5.4	90.1*	0.1	81.8*	14.3
CCOC(=O)C1CCN(S(=O)(=O)c2cccc(-c3cn4cc(C)ccc4n3)c2)CC1	0.5	-1.8	29.7	0.7	51.8*	-1.3
Cc1cccc(C)c1NC1=NC(=S)N(c2ccccc2)C12CCOC(C)(C)C2 (stereo unspecified)	1	-7.8	18.7	0.8	4.3	5.7
Cc1cccc(-n2c(SCc3cc(=O)n4c(C)cccc4n3)nc3[nH]ncc3c2=O)c1	0.7	5.5	-1.7	1	28.3	7.9
O=C1CCC(=O)N1c1nc2n(n1)C(c1ccccc1)C=C(c1ccc(Br)cc1)N2 (stereo unspecified)	0.5	11.9	60.8*	0.4	49.2	2.2
CCCCCCCC(=O)N/N=C/c1cccnc1	0.6	3.6	27.2	0.7	38.9	6.0
COC(=O)c1cc2sc(Cl)cc2n1CC(=O)NCC1CCCO1 (stereo unspecified)	0.6	6.4	-20.3	1.2	35.2	35.7*
CCOC(=O)N1CCC(NC(=O)C2CCN(S(=O)(=O)c3cccc4cccnc34)CC2)CC1	1.1	1.8	-46.3	1.5	-5.9	5.0
COc1ccc(S(=O)(=O)Cc2ccc(C(=O)N3CCN(c4ccccc4)CC3)o2)cc1	0.7	1.5	65.7*	0.3	27.9	1.7
COCCCn1cnc2c(c1=O)c1nc3ccccc3nc1n2CCc1ccccc1	0.6	15.6	57.6*	0.4	40.3	8.5
COC(=O)CSC1=C(C#N)C(c2ccc(C)cc2)C2=C(CCCC2=O)N1 (stereo unspecified)	0.9	-6.0	31.4	0.7	6.9	17.9
COc1cccc(OCCn2c(C)c(/C=N/n3cnnc3)c3ccccc32)c1	0.4	3.7	36.4	0.6	56.0*	2.8
COCCN(CCOC)Cc1cc(=O)oc2cc3c(cc12)CCC3	0.2	-9.1	48.6	0.5	76.9*	-6.0
CCOC(=O)C1=C(C)Nc2ccccc2N=C1NC(=O)c1cccc(S(=O)(=O)NCc2ccccc2)c1	1.1	-5.3	32.6	0.7	-6.8	9.5
SMILES	CYP2C19 act	PostGolgi yeast	CYP2C9 inh	CYP2C9 activ	CYP2C19 inhib	PostGolgi ctrl
O=C(Nc1cccc(Cl)c1)c1ccc(-n2cncn2)c([N+](=O)[O-])c1	0	-3.0	99.9*	0	100.3*	0.6
Cc1cccc2cc(CN(Cc3ccco3)C(=O)NC3CCCCC3)c(=O)[nH]c12	0.3	-3.0	74.0*	0.3	69.7*	41.4*
CCC(C)n1nccc1NC(=O)C(C)OC(=O)c1cc2ccccc2[nH]1 (stereo unspecified)	0	-2.1	30.4	0.7	97.0*	3.9
COc1ccc(-c2cc(C(=O)N3CCCc4ccccc43)no2)cc1	0.7	1.3	26.5	0.7	33.8	9.5
O=C(NCc1ccc2c(c1)OCO2)c1ccc(C2SCC(=O)N2Cc2ccco2)cc1 (stereo unspecified)	0.3	-1.9	98.4*	0	67.0*	5.4
CCOc1ccc(Cl)cc1S(=O)(=O)n1nnc2ccccc21	0	4.0	-104.1	2*	98.3*	-2.9
CCCOc1ccc(C(C)(O)CN2CCOCC2)cc1 (stereo unspecified)	0.5	3.5	44.2	0.6	53.6*	6.7
C/C(N)=C(/C#N)C(=O)CSc1nc2ccccc2[nH]1	0.3	9.0	10.9	0.9	70.9*	4.1
Cc1ccc(CNC(=O)CN2C(=O)C3(OCCCO3)c3ccccc32)cc1	0.4	-8.1	-11.2	1.1	62.2*	3.3
COc1ccc(C(=O)CSc2nn3c(=O)c(C(C)(C)C)nnc3s2)cc1	0.9	1.5	26.7	0.7	13.8	12.2
CC1=C(SCCC#N)S/C(=C2\SC(C)=C(SCCC#N)S2)S1	1	15.1	-1.9	1	-4.2	-6.6
COc1ccc(NCc2ccc3c(c2)OCO3)cc1Cl	0	13.9	86.3*	0.1	98.0*	1.8
COc1ccc(NC(=O)N2CCN(c3cccc(C(F)(F)F)c3)CC2)cc1OC	1	-5.2	-37.0	1.4	-4.4	-8.8
COC(=O)c1cc2ccccc2c(=O)s1	0.4	-0.2	-42.3	1.4	61.1*	-1.6
COc1ccccc1CN1CC(C(=O)NC2CCCCC2)CC1=O (stereo unspecified)	0.9	-2.6	-19.5	1.2	12.5	-1.4
Nc1nc(NC(=O)Cc2ccccc2)nn1-c1ccccc1	0.7	0.0	11.1	0.9	28.4	1.2
CCCn1c2c(c(O)c(C(=O)Nc3nccs3)c1=O)CCCC2	1	22.0	-14.7	1.1	1.8	24.1
CCC(=O)N1CCc2cc(S(=O)(=O)NCCN3CCCCC3CC)ccc21 (stereo unspecified)	1	3.0	-17.1	1.2	-0.3	-4.2
CCOC(=O)c1c(NC(=O)Cc2cccs2)sc(C(=O)N2CCCCC2)c1C	0.3	2.8	65.2*	0.3	65.3*	3.6
O=C(O)Cn1c(CC(=O)N2CCCC2)nc2ccccc21	0.9	-8.6	27.1	0.7	6.1	9.4
CC1(C)CC(=O)CC(=Nc2ccc3[nH]c(=O)[nH]c3c2)C1	1	1.8	3.1	1	0.7	-2.9
